From PubChem BioAssay come the findings set out here.

Assay [1] has as its system Plasmodium falciparum Sir2 (PF13_0152, Sir2A). Nature of the assay: Plasmodium falciparum Sir2A binding compounds – biochemical, small-molecule microarray, 635 nm fluorescence, primary screen (AID 1098).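 Note: score merges spot fluorescence intensity with its signal-to-noise ratio.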 The settings on record: fluorescence 635 nm, higher = more signal.
The nature of assay [2]: probe aDKK1 binding to arrayed compounds – biochemical, biotinylated probe, 635/667 nm fluorescence, primary screen (AID 1099).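 Note: score merges 667nm spot fluorescence with signal to noise across triplicate slides; reference of the scale not given here.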 Particulars: small-molecule microarray, higher = more signal.
Assay [3] can be described thus: probe aCHRDL2 binding to arrayed compounds – biochemical, biotinylated probe, 635/667 nm fluorescence, primary screen (AID 1100). Particulars: small-molecule microarray, higher = more signal.
Assay [4] is described as follows: change in splice reporter luminescence, either direction, cell-based, HEK293, spliceosome inhibition project, primary screen (AID 1101).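 Note: HEK293 cells carrying a splicing-competent luciferase reporter gene; test concentration not given here.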 Particulars: HEK293 splicing luciferase reporter, 24 h, higher = more signal, called active from +8 up or from −8 down. On the technique in general: Reporter assays use an easily measured gene product as a stand-in for the process of interest.

The target of assay [5] is Fibroblast growth factor 10 (Homo sapiens) (UniProt O15520). Description: compounds binding fibroblast growth factor 10 – biochemical, small-molecule microarray, 635 nm fluorescence, primary screen (AID 1102). The settings on record: FGF10 binding, fluorescence 635 nm, higher = more signal.
For assay [6], the system named is glycogen synthase kinase-3 (GSK3A per assay name; protocol says GSK3B). Description: compounds binding glycogen synthase kinase-3 – biochemical, small-molecule microarray, 635 nm fluorescence, GSK3A, primary screen (AID 1103). Note: the record names both GSK3A and GSK3B. Particulars: fluorescence 635 nm, higher = more signal.
Assay [7] has as its target Epidermal growth factor receptor (Homo sapiens) (UniProt P00533). Description: compounds binding epidermal growth factor receptor – biochemical, small-molecule microarray, 635 nm fluorescence, primary screen (AID 1104).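 Note: score merges 667 nm emission intensity with spot signal to noise over triplicate slides.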 Particulars: EGFR binding, higher = more signal.
Assay [8] concerns the target Follistatin-related protein 3 (Homo sapiens) (UniProt O95633). Nature of the assay: compounds binding follistatin-related protein 3 – biochemical, small-molecule microarray, 635 nm fluorescence, primary screen (AID 1105).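 Note: score merges emission near 667 nm and signal to noise per printed spot across three slides.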 Particulars: FSTL3 binding, higher = more signal.
Assay [9] addresses Dickkopf-related protein 1 (Homo sapiens) (UniProt O94907). Nature of the assay: small molecules binding DKK1 protein – biochemical, small-molecule microarray, 635 nm fluorescence scan, primary screen (AID 1106).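 Note: score merges emission near 667 nm with signal to noise over three replicate slides.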 Particulars: higher = more signal.
The test system of assay [10] is Inhibin beta A chain (activin A). Nature of the assay: small molecules binding activin A – biochemical, small-molecule microarray, 635 nm fluorescence scan, primary screen (AID 1107).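 Note: mouse activin A protein probed at 4.33 µg/mL on printed slides; score merges bound-protein fluorescence near 667 nm with spot signal-to-noise.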 The settings on record: INHBA, higher = more signal.

Calls of active or inactive are those of the source.

Follistatin-related protein 3 (Homo sapiens), sequence (O95633 whole entry, looked up): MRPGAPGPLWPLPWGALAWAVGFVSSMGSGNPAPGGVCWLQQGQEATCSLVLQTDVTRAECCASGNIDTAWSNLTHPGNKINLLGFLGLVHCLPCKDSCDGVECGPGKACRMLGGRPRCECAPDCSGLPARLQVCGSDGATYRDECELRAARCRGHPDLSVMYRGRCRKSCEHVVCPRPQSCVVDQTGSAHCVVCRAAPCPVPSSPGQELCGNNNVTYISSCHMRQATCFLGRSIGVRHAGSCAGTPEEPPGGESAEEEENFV
Epidermal growth factor receptor (Homo sapiens), sequence (P00533 whole entry, looked up): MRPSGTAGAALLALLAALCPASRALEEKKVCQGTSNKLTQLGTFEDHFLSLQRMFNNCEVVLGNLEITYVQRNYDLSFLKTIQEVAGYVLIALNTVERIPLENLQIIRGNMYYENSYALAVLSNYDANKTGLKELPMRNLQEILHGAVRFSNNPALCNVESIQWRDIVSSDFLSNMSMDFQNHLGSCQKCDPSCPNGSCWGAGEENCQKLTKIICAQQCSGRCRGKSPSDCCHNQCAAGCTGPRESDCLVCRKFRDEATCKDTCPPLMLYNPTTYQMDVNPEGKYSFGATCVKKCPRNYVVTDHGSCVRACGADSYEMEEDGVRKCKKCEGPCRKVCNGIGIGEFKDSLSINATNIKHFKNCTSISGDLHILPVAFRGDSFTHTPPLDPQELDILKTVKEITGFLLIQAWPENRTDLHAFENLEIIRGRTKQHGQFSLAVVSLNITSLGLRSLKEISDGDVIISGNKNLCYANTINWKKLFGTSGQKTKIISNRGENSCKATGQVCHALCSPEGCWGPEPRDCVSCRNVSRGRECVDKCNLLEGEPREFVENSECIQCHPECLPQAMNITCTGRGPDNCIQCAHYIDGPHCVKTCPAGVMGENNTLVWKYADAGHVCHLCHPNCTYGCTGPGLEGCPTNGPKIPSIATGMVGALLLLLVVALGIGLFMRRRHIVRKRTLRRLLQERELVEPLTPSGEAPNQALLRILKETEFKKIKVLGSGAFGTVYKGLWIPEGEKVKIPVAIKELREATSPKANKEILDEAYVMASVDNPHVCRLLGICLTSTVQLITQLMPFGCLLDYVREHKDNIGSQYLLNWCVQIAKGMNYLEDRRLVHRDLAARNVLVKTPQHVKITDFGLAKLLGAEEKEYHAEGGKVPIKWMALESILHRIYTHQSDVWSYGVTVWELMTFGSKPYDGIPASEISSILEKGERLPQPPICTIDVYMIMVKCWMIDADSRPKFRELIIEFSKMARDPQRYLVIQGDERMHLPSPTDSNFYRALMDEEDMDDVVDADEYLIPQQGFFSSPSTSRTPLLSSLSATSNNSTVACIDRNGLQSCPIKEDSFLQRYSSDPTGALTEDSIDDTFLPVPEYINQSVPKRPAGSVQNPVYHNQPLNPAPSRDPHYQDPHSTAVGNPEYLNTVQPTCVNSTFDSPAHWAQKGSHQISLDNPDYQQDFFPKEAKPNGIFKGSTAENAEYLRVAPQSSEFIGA
Dickkopf-related protein 1 (Homo sapiens), sequence (O94907 whole entry, looked up): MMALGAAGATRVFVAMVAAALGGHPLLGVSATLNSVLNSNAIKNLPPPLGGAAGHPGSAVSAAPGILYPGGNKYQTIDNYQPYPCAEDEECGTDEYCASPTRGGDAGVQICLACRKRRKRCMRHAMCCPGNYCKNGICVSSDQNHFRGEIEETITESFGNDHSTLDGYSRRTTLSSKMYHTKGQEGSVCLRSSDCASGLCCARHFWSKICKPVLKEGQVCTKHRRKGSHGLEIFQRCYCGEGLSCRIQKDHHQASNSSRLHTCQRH
Fibroblast growth factor 10 (Homo sapiens), sequence (O15520 whole entry, looked up): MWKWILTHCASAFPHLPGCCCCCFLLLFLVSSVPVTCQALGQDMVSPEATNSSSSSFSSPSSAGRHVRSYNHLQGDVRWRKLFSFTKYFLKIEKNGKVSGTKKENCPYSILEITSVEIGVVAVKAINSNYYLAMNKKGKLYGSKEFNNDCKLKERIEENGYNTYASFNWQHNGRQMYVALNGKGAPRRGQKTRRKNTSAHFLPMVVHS

As for `COCCn1c(C(=O)N2CCCC2)cc2c1C[C@H]1CN(C(=O)c3ccccc3)[C@@](Cc3ccccc3)(C(=O)OC)[C@@H]21`, the composite z-score in assay [1] is 1.06; in [2] it was 0.592; in assay [3], 0.268; in assay [5], 1.15; in assay [6] it was 1.26; in assay [7], -0.273. Besides, the composite z-score in assay [8] turned out to be 0.166; in [9] it was 0.257; in assay [10], 0.693. Further, the z-score in [4] was -1.09 (inactive).

For the molecule `C=CCC(OC(C)=O)[C@@H]1[C@@H](N(Cc2cc3ccccc3o2)C(=O)c2ccc(-c3ccccc3)cc2)c2cc(OCCCO)ccc2N1C(=O)c1ccc2ccccc2n1` (stereo not given in full), the composite z-score was -0.148 in assay [1]; 0.0919 in assay [2]; 0.51 in [3]; -0.0302 in assay [5]; -1.24 in assay [6]; -0.0803 in assay [7]. Further, the composite z-score in [8] is -0.205; in assay [9], 0.157; in assay [10], 1.33. In assay [4], the z-score is -0.0569 (inactive).

For the molecule `CC(=O)c1ccc(C(O)C2C=CC3C(=O)NC(=O)C3N2Nc2ccc(Cl)cc2Cl)cc1` (stereo not given), the composite z-score in assay [1] was 0.366; in assay [2], 0.947; in assay [3], 1.02; in assay [5] it was 0.554; in [6], -0.454; in assay [7], 0.0262. Moreover, the composite z-score in assay [8] was 0.141; in assay [9] it was -0.291; in assay [10] it was 1.03. The z-score in assay [4] is 0.58 (inactive).

On to `C=CCNC(=O)[C@H]1[C@@H]2C(=O)O[C@@H](c3ccccc3)[C@@H](c3ccccc3)N2[C@@H](c2ccc(O)cc2)[C@]12C(=O)Nc1ccc(C#CC3=CCCCC3)cc12`, for which the composite z-score in assay [1] came to 1.14; in assay [2], 0.593; in [3], 0.662; in [5], 0.703; in [6], 1.13; in [7] it was 0.859. For the same molecule, the composite z-score in [8] was determined as 0.696; in assay [9] it was 0.909; in assay [10], 1.31. The z-score in assay [4] is 0.622 (inactive).

`COCCCNC(=O)[C@@H]1c2ccccc2C(=O)N(Cc2cc(C(F)(F)F)cc(C(F)(F)F)c2)[C@H]1c1ccc(CO)cc1`: the composite z-score in assay [1] was -1.09; in [2], 1.15; in assay [3], 0.291; in assay [5], -0.0413; in [6], 0.0135; in [7] it was -0.301. The composite z-score in [8] stood at 0.142; in assay [9], 0.346; in assay [10], 0.92. In assay [4], the z-score was -0.475 (inactive).

For `CC(C)CNC(=O)[C@@H]1c2ccccc2C(=O)N(Cc2ccccc2)[C@H]1c1ccc(CO)cc1`, the composite z-score is 0.0346 in [1]; 0.282 in assay [2]; 0.96 in assay [3]; -0.787 in assay [5]; 0.0758 in [6]; -1.35 in [7]. Moreover, the composite z-score in [8] is -1.38; in [9] it was -1.05; in [10], -0.217. In addition, the z-score in assay [4] is -0.18 (inactive).

With `COC(=O)[C@@]1(CCS(=O)(=O)c2ccccc2)N=C(c2ccc(OCCCO)cc2)O[C@H]1c1ccccc1N=[N+]=[N-]`, the composite z-score is 1.52 in assay [1]; 0.336 in assay [2]; 0.475 in [3]; 0.419 in assay [5]; 1.29 in assay [6]; 0.491 in assay [7]. Besides, the composite z-score in assay [8] was determined as 0.969; in assay [9] it was 0.425; in assay [10] it was 0.865. For the same molecule, the z-score in assay [4] is 0.177 (inactive).

As to `CCCC=C(CCC)[C@@H](NS(=O)(=O)c1ccc(Cl)cc1)c1ccccc1`, the composite z-score in assay [1] was 0.6; in assay [2], 0.619; in assay [3] it was 0.951; in [5], -0.686; in [6] it was -1.03; in assay [7], -0.972. For the same molecule, the composite z-score is -1.29 in [8], -0.979 in [9] and 0.351 in assay [10]. The z-score in [4] was -1.69 (inactive).

As for `CN(C)CCCNC(=O)[C@@]1(Cc2ccccc2I)c2ccccc2C(=O)N(Cc2ccccc2)[C@H]1c1ccc(CO)cc1`, the composite z-score is 1.54 in [1]; 1.04 in [2]; -0.726 in assay [3]; 1.37 in assay [5]; 1.33 in assay [6]; 0.17 in [7]. Moreover, the values for the composite z-score in assay [8], in assay [9] and in assay [10] were 0.617, 0.707 and 0.0573, respectively. The z-score in [4] was 0.652 (inactive).

For `COCCOC(=O)N1C(=O)[C@@]2(c3cc(C#CCCO)ccc31)[C@H](c1ccc(O)cc1)N1[C@H](c3ccccc3)[C@H](c3ccccc3)OC(=O)[C@H]1[C@@H]2C(=O)N1CCc2cc(OC)c(OC)cc2C1`, the composite z-score came out at 1.16 in assay [1]; 0.058 in [2]; 0.342 in assay [3]; 1.39 in assay [5]; 1.31 in assay [6]; 0.878 in assay [7]. In addition, the composite z-score is 1.44 in assay [8], 0.993 in assay [9] and 1.01 in assay [10]. The z-score in assay [4] is 0.305 (inactive).

With `C=CCN1C(=O)[C@]2(O[C@H](CCO)[C@@H]([Si](C)(C)c3ccc(OC)cc3)[C@@H]2C)c2ccccc21`, the composite z-score in assay [1] is 0.504; in [2], -0.141; in assay [3] it was 0.837; in [5], -0.876; in assay [6], -0.73; in [7] it was -0.66. The composite z-score is -0.608 in assay [8], -1.27 in assay [9] and 0.456 in [10]. Further, the z-score in assay [4] was -3.11 (inactive).

For the molecule `CC(=O)NCCCC[C@@H]1NC(=O)[C@@H]2C[C@H](C(=O)NCCCCCC[N+](C)(C)C)[C@H](c3ccc(O)cc3)N2C1=O`, the composite z-score in assay [1] was 1.42; in [2], -0.134; in [3], -0.208; in assay [5], 0.518; in assay [6], 0.224; in assay [7], 0.0882. For the same molecule, the results for the composite z-score in assay [8], in assay [9] and in assay [10] were 0.977, 1.12 and 0.645, respectively. Further, the z-score in assay [4] was -0.0826 (inactive).

With `COCCOC(=O)N1C(=O)[C@@]2(c3cc(C#Cc4ccc(OC)cc4)ccc31)[C@H](C(=O)Nc1nc3ccccc3s1)[C@H]1C(=O)O[C@H](c3ccccc3)[C@H](c3ccccc3)N1[C@@H]2c1ccccc1OCCO`, the composite z-score in [1] is 0.655; in [2], -0.0582; in assay [3], -0.149; in assay [5] it was 0.517; in assay [6], 0.731; in [7], 0.29. Besides, the figures for the composite z-score in assay [8], in assay [9] and in assay [10] were 0.909, 0.534 and 0.629, respectively. Also, the z-score in [4] was -2.03 (inactive).

Turning to `CC(C)C[C@H]1NC(=O)[C@@]23C(=O)N[C@@H](Cc4ccccc4)C2[C@H](C)[C@@]2(C)O[C@H]2C3/C=C/C/C=C\CNC(=O)[C@@H]2CCCN2C1=O` (stereo not given in full), the composite z-score was 0.903 in assay [1]; -0.244 in assay [2]; -0.575 in [3]; 0.815 in [5]; 0.47 in [6]; 0.139 in assay [7]. Besides, the figures for the composite z-score in [8], in assay [9] and in assay [10] were 0.572, 0.668 and 0.918, respectively. The z-score in assay [4] was 0.091 (inactive).

As to `C=CCC(OC(C)=O)[C@@H]1[C@@H](N(Cc2cc3ccccc3o2)C(=O)Cc2ccc(OC)cc2)c2cc(OCCCO)ccc2N1C(=O)Cc1ccc(OC)cc1` (stereo not given in full), the composite z-score in [1] was -0.193; in assay [2], -0.0082; in assay [3], 0.246; in [5], 0.233; in assay [6], -0.238; in [7], 0.157. In addition, the figures for the composite z-score in [8], in [9] and in [10] were -0.0138, 0.214 and 1.3, respectively. Moreover, the z-score in assay [4] is -0.782 (inactive).

Turning to `CC(C)C[C@@H]1NC(=O)[C@H]2C[C@@H](C(=O)NCCCCCCNC(=O)CS)[C@@H](c3ccc(O)cc3)N2C1=O`, the composite z-score was 1.47 in assay [1]; -0.0603 in [2]; -0.121 in assay [3]; 1.13 in assay [5]; 1.25 in assay [6]; 1.08 in assay [7]. Also, the composite z-score in assay [8] was 1.03; in assay [9], 0.868; in assay [10], -1.17. Further, the z-score in [4] was -0.0594 (inactive).
